This note sets out measurements from ChEMBL document CHEMBL2218924, “A broad activity screen in support of a chemogenomic map for kinase signalling research and drug discovery” (Biochem J, 2013).

The structures appear in SMILES notation.

The target in experiment [1] is T1, Inhibitor of nuclear factor kappa-B kinase subunit alpha (Homo sapiens) (UniProt O15111).
T1 sequence (whole entry): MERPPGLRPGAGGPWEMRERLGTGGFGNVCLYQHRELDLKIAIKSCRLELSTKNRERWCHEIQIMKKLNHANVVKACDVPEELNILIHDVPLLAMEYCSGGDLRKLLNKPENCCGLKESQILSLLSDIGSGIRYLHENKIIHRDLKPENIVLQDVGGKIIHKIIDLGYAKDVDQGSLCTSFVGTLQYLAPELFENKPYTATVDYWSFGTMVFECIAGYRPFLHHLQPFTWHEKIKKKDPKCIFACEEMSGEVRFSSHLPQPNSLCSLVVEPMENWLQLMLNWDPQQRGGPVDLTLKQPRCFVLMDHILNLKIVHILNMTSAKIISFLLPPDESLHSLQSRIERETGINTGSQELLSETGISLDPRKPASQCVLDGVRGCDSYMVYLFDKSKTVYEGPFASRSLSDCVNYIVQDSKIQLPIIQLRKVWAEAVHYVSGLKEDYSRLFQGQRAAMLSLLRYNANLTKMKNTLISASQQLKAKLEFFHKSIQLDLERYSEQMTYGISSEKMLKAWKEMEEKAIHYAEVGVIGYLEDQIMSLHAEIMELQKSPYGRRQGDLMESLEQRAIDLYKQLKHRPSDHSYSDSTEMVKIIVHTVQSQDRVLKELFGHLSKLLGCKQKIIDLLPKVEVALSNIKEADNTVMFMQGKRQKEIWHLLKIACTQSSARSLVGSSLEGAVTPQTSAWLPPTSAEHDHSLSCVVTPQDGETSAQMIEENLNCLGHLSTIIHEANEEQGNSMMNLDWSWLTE
The conditions noted are these: at 1 µM.

Experiment [2] concerns the target T1, Inhibitor of nuclear factor kappa-B kinase subunit alpha (Homo sapiens). The note with it: at 10 µM.
Experiment [3] deals with T2, Inhibitor of nuclear factor kappa-B kinase subunit beta (Homo sapiens) (UniProt O14920).
T2 sequence (whole entry): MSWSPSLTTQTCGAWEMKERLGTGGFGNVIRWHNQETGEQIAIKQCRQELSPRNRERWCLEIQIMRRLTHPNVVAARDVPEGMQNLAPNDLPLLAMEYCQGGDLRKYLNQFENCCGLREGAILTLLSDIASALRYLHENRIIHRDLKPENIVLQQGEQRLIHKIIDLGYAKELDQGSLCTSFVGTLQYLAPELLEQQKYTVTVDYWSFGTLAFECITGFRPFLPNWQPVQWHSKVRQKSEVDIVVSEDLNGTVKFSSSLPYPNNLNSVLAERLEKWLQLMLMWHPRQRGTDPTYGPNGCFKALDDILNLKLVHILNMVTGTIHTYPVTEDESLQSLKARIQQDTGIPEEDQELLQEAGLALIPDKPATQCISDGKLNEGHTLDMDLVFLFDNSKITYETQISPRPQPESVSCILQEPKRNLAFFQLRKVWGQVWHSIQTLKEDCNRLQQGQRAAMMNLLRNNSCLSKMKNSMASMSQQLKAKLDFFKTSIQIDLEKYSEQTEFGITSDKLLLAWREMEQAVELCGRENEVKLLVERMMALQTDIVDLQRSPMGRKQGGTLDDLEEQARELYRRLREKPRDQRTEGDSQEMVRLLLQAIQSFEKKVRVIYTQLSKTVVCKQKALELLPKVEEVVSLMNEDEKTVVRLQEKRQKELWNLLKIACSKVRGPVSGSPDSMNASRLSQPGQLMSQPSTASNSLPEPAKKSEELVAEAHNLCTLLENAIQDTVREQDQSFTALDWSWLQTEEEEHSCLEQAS
The conditions noted are these: at 10 µM.

The target of experiment [4] is Insulin receptor (Homo sapiens) (UniProt P06213). The note with it: at 10 µM.
Experiment [5] shares this target. The note with it: at 1 µM.
For experiment [6] the target is unchanged. The note with it: at 10 µM. This is another data set of the same source.
Experiment [7] addresses Interleukin-1 receptor-associated kinase 1 (Homo sapiens) (UniProt P51617). The note with it: at 1 µM.
Experiment [8] has the same target. The conditions noted are these: at 10 µM.
The target in experiment [9] is T3, Interleukin-1 receptor-associated kinase 4 (Homo sapiens) (UniProt Q9NWZ3).
T3 sequence (whole entry): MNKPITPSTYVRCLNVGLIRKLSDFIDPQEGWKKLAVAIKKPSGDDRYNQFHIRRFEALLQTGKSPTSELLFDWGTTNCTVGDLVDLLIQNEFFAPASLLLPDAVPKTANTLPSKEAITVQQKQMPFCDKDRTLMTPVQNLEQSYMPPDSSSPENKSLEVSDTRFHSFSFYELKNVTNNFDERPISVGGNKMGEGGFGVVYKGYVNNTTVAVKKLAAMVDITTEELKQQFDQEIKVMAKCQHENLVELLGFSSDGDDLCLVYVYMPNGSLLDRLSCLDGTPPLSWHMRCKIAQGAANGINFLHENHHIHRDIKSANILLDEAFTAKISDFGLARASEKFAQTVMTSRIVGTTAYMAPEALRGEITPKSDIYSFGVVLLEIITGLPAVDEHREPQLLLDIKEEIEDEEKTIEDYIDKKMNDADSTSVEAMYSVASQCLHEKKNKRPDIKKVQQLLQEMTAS
The note with it: at 10 µM.

Experiment [10] deals with Insulin receptor-related protein (Homo sapiens) (UniProt P14616). The conditions noted are these: at 1 µM.
Experiment [11] has the same target. The conditions noted are these: at 10 µM.
Experiment [12] deals with T4, Tyrosine-protein kinase ITK/TSK (Homo sapiens) (UniProt Q08881).
T4 sequence (whole entry): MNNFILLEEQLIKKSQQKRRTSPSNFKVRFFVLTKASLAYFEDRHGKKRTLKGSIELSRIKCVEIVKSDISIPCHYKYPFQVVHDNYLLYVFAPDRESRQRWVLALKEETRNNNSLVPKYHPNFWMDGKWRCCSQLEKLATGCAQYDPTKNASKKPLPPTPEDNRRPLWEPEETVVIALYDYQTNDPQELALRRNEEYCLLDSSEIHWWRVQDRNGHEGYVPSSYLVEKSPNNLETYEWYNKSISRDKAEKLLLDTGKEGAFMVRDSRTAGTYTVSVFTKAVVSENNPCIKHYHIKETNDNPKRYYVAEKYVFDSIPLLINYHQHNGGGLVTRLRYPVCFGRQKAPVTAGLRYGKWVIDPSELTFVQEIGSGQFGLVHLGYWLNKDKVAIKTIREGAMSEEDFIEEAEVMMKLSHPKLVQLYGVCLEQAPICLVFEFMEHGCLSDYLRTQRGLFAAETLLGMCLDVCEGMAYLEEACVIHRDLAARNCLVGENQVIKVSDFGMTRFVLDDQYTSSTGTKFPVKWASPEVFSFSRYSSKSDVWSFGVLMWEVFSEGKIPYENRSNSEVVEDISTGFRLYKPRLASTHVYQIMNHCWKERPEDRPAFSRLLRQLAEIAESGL
The note with it: at 1 µM.

Experiment [13] deals with T4, Tyrosine-protein kinase ITK/TSK (Homo sapiens). The note with it: at 10 µM.
For experiment [14], the target named is Tyrosine-protein kinase JAK2 (Homo sapiens) (UniProt O60674). The conditions noted are these: at 1 µM.
For experiment [15] the target is unchanged. The conditions noted are these: at 10 µM.
The target of experiment [16] is T5, Tyrosine-protein kinase JAK3 (Homo sapiens) (UniProt P52333).
T5 sequence (whole entry): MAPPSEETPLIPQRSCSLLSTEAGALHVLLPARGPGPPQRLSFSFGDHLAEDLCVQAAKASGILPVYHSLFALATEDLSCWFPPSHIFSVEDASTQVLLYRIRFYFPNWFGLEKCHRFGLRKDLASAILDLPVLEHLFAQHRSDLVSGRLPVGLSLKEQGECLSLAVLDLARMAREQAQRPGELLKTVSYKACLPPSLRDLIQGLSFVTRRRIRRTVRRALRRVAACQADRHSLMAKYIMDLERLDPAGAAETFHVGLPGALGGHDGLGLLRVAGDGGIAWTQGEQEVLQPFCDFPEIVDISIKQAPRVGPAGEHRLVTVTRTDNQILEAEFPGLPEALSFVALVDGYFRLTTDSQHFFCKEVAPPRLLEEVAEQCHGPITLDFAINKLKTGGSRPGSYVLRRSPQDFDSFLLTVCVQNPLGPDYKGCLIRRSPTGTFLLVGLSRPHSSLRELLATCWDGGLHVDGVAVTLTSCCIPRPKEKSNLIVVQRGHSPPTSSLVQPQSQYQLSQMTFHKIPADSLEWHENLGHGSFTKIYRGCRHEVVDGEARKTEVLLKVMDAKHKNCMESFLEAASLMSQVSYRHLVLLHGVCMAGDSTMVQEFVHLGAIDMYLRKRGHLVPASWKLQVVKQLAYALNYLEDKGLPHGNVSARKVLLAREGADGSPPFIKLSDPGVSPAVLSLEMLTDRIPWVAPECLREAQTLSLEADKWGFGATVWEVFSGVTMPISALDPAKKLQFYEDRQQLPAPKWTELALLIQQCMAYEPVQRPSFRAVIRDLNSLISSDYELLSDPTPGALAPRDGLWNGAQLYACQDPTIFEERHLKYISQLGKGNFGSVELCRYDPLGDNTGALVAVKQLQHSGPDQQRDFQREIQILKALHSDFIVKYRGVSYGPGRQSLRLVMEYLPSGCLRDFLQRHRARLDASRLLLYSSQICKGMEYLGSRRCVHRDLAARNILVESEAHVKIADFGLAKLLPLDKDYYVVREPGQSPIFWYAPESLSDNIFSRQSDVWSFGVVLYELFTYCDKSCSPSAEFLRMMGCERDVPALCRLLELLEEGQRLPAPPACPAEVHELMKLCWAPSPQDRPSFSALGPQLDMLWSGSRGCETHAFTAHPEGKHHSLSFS
The conditions noted are these: at 1 µM.

Experiment [17] concerns the target T5, Tyrosine-protein kinase JAK3 (Homo sapiens). The conditions noted are these: at 10 µM.
Experiment [18] deals with T2, Inhibitor of nuclear factor kappa-B kinase subunit beta (Homo sapiens). The note with it: at 1 µM.
Experiment [19] addresses Insulin receptor (Homo sapiens) (UniProt P06213). The note with it: at 1 µM. The source holds these as a separate data set.
Experiment [20] has as its target T3, Interleukin-1 receptor-associated kinase 4 (Homo sapiens). The note with it: at 1 µM.

Sequence of Insulin receptor (Homo sapiens) (P06213 28-758 limits assumed): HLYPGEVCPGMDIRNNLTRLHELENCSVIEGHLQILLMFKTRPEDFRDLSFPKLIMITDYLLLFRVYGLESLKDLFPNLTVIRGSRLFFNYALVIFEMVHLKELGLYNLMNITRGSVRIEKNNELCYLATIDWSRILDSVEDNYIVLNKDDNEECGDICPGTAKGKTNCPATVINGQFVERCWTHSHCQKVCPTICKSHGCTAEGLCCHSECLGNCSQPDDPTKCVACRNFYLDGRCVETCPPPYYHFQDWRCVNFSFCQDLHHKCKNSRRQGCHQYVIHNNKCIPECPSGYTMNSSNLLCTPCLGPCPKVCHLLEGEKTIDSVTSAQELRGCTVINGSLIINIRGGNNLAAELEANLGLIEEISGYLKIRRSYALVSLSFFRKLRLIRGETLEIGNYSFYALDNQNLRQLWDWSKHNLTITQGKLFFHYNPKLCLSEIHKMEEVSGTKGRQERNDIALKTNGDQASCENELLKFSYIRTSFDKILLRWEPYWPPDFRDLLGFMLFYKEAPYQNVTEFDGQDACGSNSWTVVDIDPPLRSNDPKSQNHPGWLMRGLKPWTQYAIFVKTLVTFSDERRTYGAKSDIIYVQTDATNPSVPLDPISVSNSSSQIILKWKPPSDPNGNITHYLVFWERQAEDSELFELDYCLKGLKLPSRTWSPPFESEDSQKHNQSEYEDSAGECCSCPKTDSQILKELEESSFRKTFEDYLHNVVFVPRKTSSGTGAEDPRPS
Sequence of Insulin receptor (Homo sapiens) (P06213 763-1382 limits assumed): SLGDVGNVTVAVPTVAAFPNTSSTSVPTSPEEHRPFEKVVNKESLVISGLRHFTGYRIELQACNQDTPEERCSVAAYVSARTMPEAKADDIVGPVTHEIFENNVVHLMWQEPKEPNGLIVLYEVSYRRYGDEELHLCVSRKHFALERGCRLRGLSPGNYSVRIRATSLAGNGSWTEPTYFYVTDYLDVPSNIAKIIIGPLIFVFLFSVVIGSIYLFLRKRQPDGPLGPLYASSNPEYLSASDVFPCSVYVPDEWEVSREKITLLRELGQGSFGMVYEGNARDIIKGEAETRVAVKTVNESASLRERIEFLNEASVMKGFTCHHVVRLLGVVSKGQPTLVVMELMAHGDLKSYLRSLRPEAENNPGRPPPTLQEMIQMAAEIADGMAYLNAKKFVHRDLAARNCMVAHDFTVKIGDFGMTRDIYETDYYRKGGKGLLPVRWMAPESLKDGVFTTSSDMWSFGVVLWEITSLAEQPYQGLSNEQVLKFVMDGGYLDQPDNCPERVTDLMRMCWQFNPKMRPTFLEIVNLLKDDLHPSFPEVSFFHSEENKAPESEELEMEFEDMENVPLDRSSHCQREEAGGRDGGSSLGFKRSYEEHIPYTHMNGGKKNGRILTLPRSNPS
Sequence of Interleukin-1 receptor-associated kinase 1 (Homo sapiens) (P51617 whole entry, looked up): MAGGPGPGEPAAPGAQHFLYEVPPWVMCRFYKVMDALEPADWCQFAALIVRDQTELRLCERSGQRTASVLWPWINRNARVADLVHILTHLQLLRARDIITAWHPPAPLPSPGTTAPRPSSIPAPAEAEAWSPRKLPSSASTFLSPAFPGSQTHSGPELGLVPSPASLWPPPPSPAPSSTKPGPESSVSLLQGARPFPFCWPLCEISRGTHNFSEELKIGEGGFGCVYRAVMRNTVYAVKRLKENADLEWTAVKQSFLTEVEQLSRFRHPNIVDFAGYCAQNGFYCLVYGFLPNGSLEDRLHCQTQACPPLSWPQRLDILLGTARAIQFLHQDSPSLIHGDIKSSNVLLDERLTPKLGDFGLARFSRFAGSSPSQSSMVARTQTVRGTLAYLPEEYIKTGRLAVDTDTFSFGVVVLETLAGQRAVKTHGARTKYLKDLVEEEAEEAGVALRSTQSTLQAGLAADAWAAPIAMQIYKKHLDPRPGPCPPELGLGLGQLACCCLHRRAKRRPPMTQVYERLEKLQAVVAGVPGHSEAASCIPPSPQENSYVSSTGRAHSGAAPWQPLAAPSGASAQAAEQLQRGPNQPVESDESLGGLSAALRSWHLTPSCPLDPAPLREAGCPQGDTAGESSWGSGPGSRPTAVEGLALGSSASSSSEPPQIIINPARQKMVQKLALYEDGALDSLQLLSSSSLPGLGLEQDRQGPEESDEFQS
Sequence of Insulin receptor-related protein (Homo sapiens) (P14616 27-742 limits assumed): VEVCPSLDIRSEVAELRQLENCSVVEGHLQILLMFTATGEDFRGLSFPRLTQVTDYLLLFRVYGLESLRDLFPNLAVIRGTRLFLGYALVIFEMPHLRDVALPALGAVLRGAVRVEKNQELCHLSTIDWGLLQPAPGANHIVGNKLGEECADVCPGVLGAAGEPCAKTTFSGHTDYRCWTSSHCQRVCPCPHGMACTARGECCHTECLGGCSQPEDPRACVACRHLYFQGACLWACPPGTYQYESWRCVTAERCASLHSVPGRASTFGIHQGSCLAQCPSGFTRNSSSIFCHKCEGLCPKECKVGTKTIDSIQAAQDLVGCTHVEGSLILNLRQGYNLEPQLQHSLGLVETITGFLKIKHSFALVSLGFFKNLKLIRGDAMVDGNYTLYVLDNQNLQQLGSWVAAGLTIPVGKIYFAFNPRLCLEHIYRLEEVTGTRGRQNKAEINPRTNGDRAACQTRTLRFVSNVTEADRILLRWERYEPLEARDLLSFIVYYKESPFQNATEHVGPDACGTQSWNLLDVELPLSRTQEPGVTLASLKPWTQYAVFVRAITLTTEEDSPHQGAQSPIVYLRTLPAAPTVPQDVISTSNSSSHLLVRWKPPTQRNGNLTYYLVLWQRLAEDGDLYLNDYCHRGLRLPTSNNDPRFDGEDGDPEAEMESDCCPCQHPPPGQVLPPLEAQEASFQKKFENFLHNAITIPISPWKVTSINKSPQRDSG
Sequence of Insulin receptor-related protein (Homo sapiens) (P14616 747-1297 limits assumed): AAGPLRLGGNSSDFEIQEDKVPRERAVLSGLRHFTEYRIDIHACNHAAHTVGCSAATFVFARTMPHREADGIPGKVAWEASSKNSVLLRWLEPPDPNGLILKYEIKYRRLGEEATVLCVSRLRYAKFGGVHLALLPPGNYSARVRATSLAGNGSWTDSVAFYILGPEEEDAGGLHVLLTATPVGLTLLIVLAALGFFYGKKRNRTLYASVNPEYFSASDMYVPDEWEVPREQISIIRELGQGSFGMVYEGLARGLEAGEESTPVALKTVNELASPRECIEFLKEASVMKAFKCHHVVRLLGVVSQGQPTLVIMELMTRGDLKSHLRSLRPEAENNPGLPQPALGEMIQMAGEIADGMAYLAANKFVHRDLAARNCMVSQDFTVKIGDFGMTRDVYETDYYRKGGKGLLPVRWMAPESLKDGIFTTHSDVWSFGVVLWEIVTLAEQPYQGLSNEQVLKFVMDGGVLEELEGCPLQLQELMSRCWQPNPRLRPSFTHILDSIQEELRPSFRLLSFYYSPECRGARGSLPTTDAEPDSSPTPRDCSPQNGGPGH
Sequence of Tyrosine-protein kinase JAK2 (Homo sapiens) (O60674 whole entry): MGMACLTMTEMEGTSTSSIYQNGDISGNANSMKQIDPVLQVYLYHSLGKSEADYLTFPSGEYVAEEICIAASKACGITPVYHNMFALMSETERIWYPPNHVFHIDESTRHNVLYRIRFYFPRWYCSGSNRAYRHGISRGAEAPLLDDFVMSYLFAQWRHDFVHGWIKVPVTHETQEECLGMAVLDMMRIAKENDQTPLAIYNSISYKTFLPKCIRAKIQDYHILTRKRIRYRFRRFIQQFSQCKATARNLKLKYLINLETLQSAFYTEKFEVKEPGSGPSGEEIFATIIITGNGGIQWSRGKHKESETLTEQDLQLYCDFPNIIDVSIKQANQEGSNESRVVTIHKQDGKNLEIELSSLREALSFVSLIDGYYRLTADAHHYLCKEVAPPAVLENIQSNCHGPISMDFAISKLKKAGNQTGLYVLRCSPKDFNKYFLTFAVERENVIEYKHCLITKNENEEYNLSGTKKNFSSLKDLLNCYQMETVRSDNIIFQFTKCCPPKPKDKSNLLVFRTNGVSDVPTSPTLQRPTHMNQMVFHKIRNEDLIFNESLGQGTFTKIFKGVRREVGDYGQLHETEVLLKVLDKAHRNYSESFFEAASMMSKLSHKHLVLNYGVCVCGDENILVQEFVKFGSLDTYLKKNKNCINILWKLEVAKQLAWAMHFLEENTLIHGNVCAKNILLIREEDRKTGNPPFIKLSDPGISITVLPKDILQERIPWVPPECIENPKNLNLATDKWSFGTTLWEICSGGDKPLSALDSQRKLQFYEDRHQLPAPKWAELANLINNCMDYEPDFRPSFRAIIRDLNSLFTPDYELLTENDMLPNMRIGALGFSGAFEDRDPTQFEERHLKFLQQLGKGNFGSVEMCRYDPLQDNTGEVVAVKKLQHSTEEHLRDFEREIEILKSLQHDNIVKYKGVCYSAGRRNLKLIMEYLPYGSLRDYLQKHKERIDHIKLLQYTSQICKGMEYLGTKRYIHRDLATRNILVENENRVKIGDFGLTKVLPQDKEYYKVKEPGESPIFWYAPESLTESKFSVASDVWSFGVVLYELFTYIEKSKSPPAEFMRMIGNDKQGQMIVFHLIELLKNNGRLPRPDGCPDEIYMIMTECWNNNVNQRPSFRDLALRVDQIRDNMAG

Consider `COc1ccc2c(c[n+](C)c3c4cc5c(cc4ccc23)OCO5)c1OC`, for which the residual activity stood at 97% in experiment [1]; 83% in experiment [2]; 84% in experiment [3]; 130% in [4]; 99% in experiment [5]; 84% in [6]. The residual activity was 96% in [7]; 83% in experiment [8]; 83% in experiment [9]; 130% in experiment [10]; 76% in [11]; 99% in experiment [12]. The residual activity in [13] is 91%; in [14], 80%; in experiment [15] it was 121%; in [16] it was 91%; in experiment [17], 67%.

As for `O=[N+]([O-])/C=C/c1ccc2c(c1)OCO2`, the residual activity in experiment [1] is 91%; in [2], 94%; in experiment [18] it was 98%; in experiment [3], 95%; in [19], 117%; in [4], 85%. The residual activity in experiment [5] amounted to 96%; in experiment [6] it was 102%; in [7], 95%; in [8], 83%; in [20] it was 116%; in experiment [9] it was 107%. For the same compound, the residual activity amounted to 106% in [10]; 82% in [11]; 105% in experiment [12]; 100% in experiment [13]; 73% in [14]; 118% in [15]. The figures for the residual activity in experiment [16] and in experiment [17] were 114% and 108%, respectively.

Turning to `N/C(=N\[N+](=O)[O-])N/N=C\c1ccc(-c2cccc([N+](=O)[O-])c2)o1`, the residual activity in experiment [3] came out at 99%; in experiment [20], 100%; in experiment [9], 85%; in [14], 86%; in experiment [15] it was 85%.

Consider `c1cc(-c2cnn3cc(-c4ccc(OCCN5CCCCC5)cc4)cnc23)ccn1`, for which the residual activity in experiment [2] was 86%; in experiment [3], 85%; in experiment [19], 138%; in experiment [7] it was 23%; in experiment [8], 2%; in [20] it was 81%. Besides, the figures for the residual activity in experiment [9], in experiment [12] and in experiment [13] were 18%, 54% and 9%, respectively.

In the case of `CCn1cnc2c(Nc3cccc(Cl)c3)nc(N[C@@H]3CCCC[C@@H]3N)nc21`, the residual activity in [1] is 99%; in experiment [2], 89%; in [3], 93%; in experiment [5], 70%; in experiment [6], 34%; in [7], 85%. Further, the residual activity is 64% in experiment [8]; 85% in experiment [20]; 23% in [9]; 89% in [12]; 39% in experiment [13]; 116% in experiment [14]. The residual activity was 78% in experiment [15], 112% in experiment [16] and 119% in experiment [17].

A word on the residual activity: it is the signal under treatment as a percentage of the control signal.
